Measured values taken from PubChem BioAssay (NCATS).
Inconclusive results are not listed. Entries that show only a call come without a potency. The source made the active and inactive calls. Unless noted, the call rests on the fitted dose curve.

What was measured:
[1] = Primary qHTS for Huh7 cytotoxicity: counterscreen for inhibitors of MERS-S pseudotyped particle cell entry (AID 1479147); settings: outcome: dose series up to 57.1 µM unless noted
[2] = Primary qHTS for inhibitors of MERS-S pseudo-typed particle cell entry (AID 1479149); settings: outcome: dose series up to 57.1 µM unless noted; further: nearly all actives have a fitted effect of over 60% in size
[3] = Primary qHTS for Vero E6 cytotoxicity: counterscreen for inhibitors of SARS-S pseudo-typed particle cell entry (AID 1479150); settings: outcome: dose series up to 57.1 µM unless noted
[4] = Cytotoxicity counterscreen for inhibitors of SARS-CoV-2 cell entry (AID 1645845); settings: outcome: dose series up to 57.1 µM unless noted; further: nearly all actives have a fitted effect of over 50% in size
Method in brief: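 Expi293F/hACE2 cells seeded overnight; cpd pin-transferred in DMSO, 1 h preincubation, + media, 48 h 37 C 5% CO2; ATPLite 1step luminescence; normalized to cells and no cells.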

[5] = Primary qHTS to identify inhibitors of SARS-CoV-2 cell entry (AID 1645846); settings: SARS-CoV-2 pseudovirus cell entry assay, luminescence; activity change, negative = inhibition: at 57.1 µM (top of the series) unless noted; further: nearly all actives have a fitted effect of over 45% in size
Method in brief: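 HEK293-ACE2 (Expi293F, stable hACE2), 1500 cells/well, o/n 37C; cpd 23 nL pin, 1 h; MLV-PP w/ SARS-CoV-2-S (Wuhan-Hu-1, Δ19 C-term); 48 h 37C; Bright-Glo luminescence; normalized vs S-PP and bald PP.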

[6] = KB-8-5-11 P-gp reporter qHTS against the NCATS DSHEA and TCM libraries (AID 1919977; active means well fitted curve in the direction sought with a large enough effect)
Method in brief: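 CellTiter-Glo luminescence after ~72 h exposure at 37C gave viability of KB-8-5-11 cells, the P-gp-overexpressing subline. Substances were titrated; colchicine was omitted from assay medium.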

Compound | Potency [1] | Potency [2] | Potency [3] | Potency [4] | activity change, negative = inhibition [5] [%] | Potency [6] | Potency [5]
CN1CCN(C2=Nc3ccccc3Cc3ccccc32)CC1 | inactive | inactive | inactive | inactive | -23.9 |  | 
CCCCC/C=C/C/C=C/CCCCCCCC(=O)O | inactive | inactive | inactive | inactive | -0.957 | inactive | 
NCCC[C@H](NC(=O)[C@@H]1CCCN1C(=O)[C@@H]1CSSC[C@H](N)C(=O)N[C@@H](Cc2ccc(O)cc2)C(=O)N[C@@H](Cc2ccccc2)C(=O)N[C@@H](CCC(N)=O)C(=O)N[C@@H](CC(N)=O)C(=O)N1)C(=O)NCC(N)=O | inactive | inactive | inactive | inactive | -24.3 |  | 
COc1cc(/C=C\C(=O)N2CCN(CC(=O)N3CCCC3)CC2)cc(OC)c1OC | inactive | inactive | inactive | inactive |  |  | inactive
OCCCNc1ccccc1 | inactive | inactive | inactive | inactive | -22.3 |  | 
CC1(C)SC2C(NC(=O)Cc3ccccc3)C(=O)N2C1C(=O)O (stereo unspecified) | inactive | inactive | inactive | inactive | -15.9 |  | 
